The values below come from PubChem BioAssay (Tox21).

A number with no mark means an inactive call. Calls of active or inactive are those of the source. Calls come from the whole dose curve; as a rule, active = well fitted curve in the direction sought with a large enough effect in the repeat runs; inconclusive = weak or mixed curves; inactive = flat fitted curve, though single readings scatter.
% is set by controls: 0 for no effect and ±100 for the full control effect.

This assay is described as follows: qHTS assay to test for compound auto fluorescence at 460 nm (blue) in HepG2 cells (AID 720687). The following applies: autofluorescence 405/460 nm, 1 h; series mostly up to 91.3 µM; fluorescence, % of fluorescent control: at the top concentration. From the text: U.S. Tox21 Program National Center for Advancing Translational Sciences [NCATS] NIH Chemical Genomics Center [NCGC] U.S. Environmental Protection Agency [EPA] National Institutes of Environmental Health Sciences [NIEHS] National Toxicology Program [NTP] U.S. Food and Drug Administration [FDA] Tox21 Assay Overview: Compound auto fluorescence often interferes with screening of the compound library against various biological targets and signaling pathways. Some of these compounds may have fluorophoric properties. Such properties may interfere with the assay outputs resulting in false positives and/or negatives. To decrease such complications and ensure the compound activities are relevant in terms of biological response, the Tox21 10K compound library was screened for auto fluorescence. From the fluorophores used as reporter signals in our screening assays, the auto fluorescence equivalencies of compounds against three fluorophores have been evaluated: Triamterene, Fluorescein and Rose Bengal sodium for blue, green and red fluorescence, respectively. The fluorescence intensities were measured using Excitation/Emission wavelengths at 405/460nm, 485/535nm and 540/590nm for blue, green and red labels, respectively. This assay includes the blue fluorescence data.
Tox21 Assay Protocol Summary: 2,000 HepG2 cells in 5 uL of culture medium (MEM containing 10% FBS) per well were dispensed into black wall/clear bottom 1536-well plates using a Multidrop Combi Dispenser (ThermoFisher Scientific, Waltham, MA). The assay plates were incubated overnight at 37 C to allow cell attachment to the well bottom, followed by the transfer of 23 nL compound or DMSO vehicle by a pintool work station (Kalypsys , San Diego, CA). After the assay plates were incubated for 1 hr at 37 C and 5% CO2, fluorescence intensities in the assay plates were measured by an Envision (PerkinElmer, Shelton, CT) plate reader using three labels for measuring blue, green and red fluorescence at […] 460, 535 and 590 nm respectively.
For orientation: qHTS replaces the single test concentration by a dilution series.
For the molecule `CCCCOCCOC(=O)COc1cc(Cl)c(Cl)cc1Cl`, the “fluorescence, % of fluorescent control” value is -0.0812%.

As for `Cc1ncc([C@@H](CCCCCCc2ccc3c(n2)NCCC3)CC(=O)O)cn1`, the “fluorescence, % of fluorescent control” value is 0.337%. On the same count and under the same terms, the figure for `C=CCOCC(O)CO` (stereo not given) is -0.0574%; for `[K+]` it is -0.126%; for `NC(=O)N[C@@H](CCC(=O)O)C(=O)O` it is 0.0762% [at 46 µM]. With `C=C(C)C(=O)OCC1CCCO1` (stereo not given), the “fluorescence, % of fluorescent control” value is -0.0946%.

`CC(C)=CCC/C(C)=C/C#N`: the “fluorescence, % of fluorescent control” value was 0.323% [at 95.7 µM].

Consider `CC(=O)Nc1ccc(OCC(O)CNC(C)C)cc1` (stereo not given), for which the “fluorescence, % of fluorescent control” value was 0.0358% [at 46 µM]. `c1ccc(CCc2ccccc2)cc1`: the “fluorescence, % of fluorescent control” value was 0.0309%. On the same count and under the same terms, to `CC(=O)C1CCCCC1=O` (stereo not given) belongs 0.0142%; to `CC1CCC(CO)CC1` (stereo not given), -0.026% [at 95.7 µM]. In the case of `O=S(=O)(O)c1cccc2ccccc12`, the “fluorescence, % of fluorescent control” value is -0.0696%. For `O=C(O)CNC(=O)c1ccc(CO)o1`, the “fluorescence, % of fluorescent control” value is -0.0296%. Regarding `CN(C)[C@@H]1C(=O)C(C(=O)NCN2CCCC2)=C(O)[C@@]2(O)C(=O)C3=C(O)c4c(O)cccc4[C@@](C)(O)C3C[C@@H]12` (stereo not given in full), the call was inactive. `Cc1ccnc(NS(=O)(=O)c2ccc(N)cc2)n1`: the fluorescence, % of fluorescent control was -0.0164% [at 18.6 µM]. The same measure, in the same setting: to `NC(=O)Cc1cccc2ccccc12` belongs -0.0417%. Same read-out and setting: to `C[C@H]1[C@H](NC(=O)/C(=N/OC(C)(C)C(=O)O)c2csc(N)n2)C(=O)N1S(=O)(=O)O` (stereo in doubt) belongs 0.0116% [at 18.6 µM]; to `CCCO[Si](OCCC)(OCCC)OCCC`, -0.0286%; to `CC(=O)c1ccccc1[N+](=O)[O-]`, 0.0245%. For the molecule `CCOC(=O)c1cnc2c(cnn2CC)c1NN=C(C)C`, the “fluorescence, % of fluorescent control” value is 3.22% [at 46 µM]. Still for that read-out and setting: the figure for `CC(C)c1ccc2ncccc2c1` is 0.0383%.

As for `CCC(=O)OCc1ccccc1`, the “fluorescence, % of fluorescent control” value was -0.265%. Same read-out and setting: the figure for `C[N+]1(CC2COC(c3ccccc3)(c3ccccc3)O2)CCCCC1` (stereo not given) is -0.155% [at 46 µM]; for `O=C(O)CNC(=O)c1ccccc1` it is -0.103% [at 46 µM]; for `NCCCC[C@H](N[C@@H](CCc1ccccc1)C(=O)O)C(=O)N1CCC[C@H]1C(=O)O` it is 0.0286% [at 18.6 µM]. Same read-out and setting: the figure for `CCCCc1ccc2c(n1)[C@@H](c1ccc(OC)cc1C[C@H](C)C(=O)O)[C@H](C(=O)O)[C@H]2c1ccc2c(c1)OCO2` is 0.0607%. The same measure, in the same setting: the figure for `CCN(Cc1ccccc1)c1ccccc1` is -0.0368%; for `Nc1c2c(nc3c1CCC3)CCCC2` it is 0.18% [at 46 µM]. Take `CCO[Si](OCC)(OCC)c1ccccc1`: the “fluorescence, % of fluorescent control” value is -0.348%. For the molecule `Cc1ccc(C(=O)Nc2ccc(S(=O)(=O)O)c3cc(S(=O)(=O)O)cc(S(=O)(=O)O)c23)cc1NC(=O)c1cccc(NC(=O)Nc2cccc(C(=O)Nc3cc(C(=O)Nc4ccc(S(=O)(=O)O)c5cc(S(=O)(=O)O)cc(S(=O)(=O)O)c45)ccc3C)c2)c1`, the “fluorescence, % of fluorescent control” value was -0.0434% [at 46 µM]. The same measure, in the same setting: the figure for `CNCCO` is -0.0868%; for `CC1=NN(c2cccc(S(=O)(=O)O)c2)C(=O)C1` it is -0.0791%. On the same count and under the same terms, to `CC(C)COC(=O)c1ccc(N)cc1` belongs -0.0126% [at 46 µM]; to `CC(CC=O)CC(C)(C)C` (stereo not given), -0.141%; to `CN(C)CCN(C)CCN(C)C`, -0.0527%.

As to `CC(=O)N[C@H]1[C@H]([C@H](O)[C@H](O)CO)OC(C(=O)O)=C[C@@H]1N=C(N)N`, the “fluorescence, % of fluorescent control” value is 0.0605% [at 46 µM]. In the case of `CN1CC(=O)N/C1=N/C(=O)Nc1cccc(Cl)c1`, the outcome was inactive. For the molecule `Cc1ncc(COP(=O)(O)O)c(C=O)c1O`, the “fluorescence, % of fluorescent control” value was 0.236% [at 46 µM]. Same read-out and setting: the figure for `CC(=O)Oc1cccc(C)c1` is -0.0057% [at 46 µM].

On to `CCOCC(C)O` (stereo not given), for which the “fluorescence, % of fluorescent control” value is 0.102%.
